Data on 57 molecules can be found in PubChem BioAssay AID588689 (Southern Research Specialized Biocontainment Screening …, 2011).

For this assay, the target named is Genome polyprotein (Dengue virus type 2 (strain 16681-PDK53)) (UniProt P29991). Description: Dengue-2 NS5 methyltransferase inhibitors, primary screen, biochemical, confirmation dose response (AID 588689). To be noted: Dengue-2 NS5 methyltransferase capping enzyme assay, at 25 µM, stronger effect = higher value.
[1] abbreviates: measured here: pilot screen replicate inhibition.

Screen size: about 340,000 compounds; about 1,000 (0.29%) were called active. Cut-off read from the data, not from the text of the source: inconclusive = inhibition above about 29% without an active follow-up result; inactive = below that. The list is a sample of the results. Potency and affinity values are given separately.

On to `CCn1c(=S)sc2c(=O)n(-c3ccccc3)c(SCC(=O)NCc3ccco3)nc21`, for which the inhibition is 2.42% (inactive).

Take `CN1C[C@H]2CON(C)[C@H]2C[C@H]1c1cccc(-c2ccccc2)c1`: the inhibition is -6.62% (inactive). The inhibition under setting [1] was -3.38%.

On to `COc1ccc(-n2c(-c3ccc(Br)cc3)nc(=S)c3c2CCCC3)cc1`, for which the inhibition was -4.74% (inactive).

On to `CC(C)CCNC(=O)c1ccc(-n2cnc3cccnc32)cc1`, for which the inhibition was -2.72% (inactive).

In the case of `COc1ccc2cc(CCNC(=O)CCc3ccccc3)c(=O)[nH]c2c1`, the inhibition is 0.89% (inactive).

With `O=C(Nc1ncn[nH]1)c1ccc(S(=O)(=O)N2CCOCC2)cc1`, the inhibition was -3.52% (inactive).

As to `COc1ccc(C2=CC(=O)CC(C)(C)C2)cc1`, the inhibition is 2.79% (inactive).

As to `COC(=O)COc1ccc(NC(=O)C(c2ccccc2)c2ccccc2)cc1`, the inhibition is -6.79% (inactive).

For the molecule `COc1cccc(C(C2C(=O)CC(C)(C)CC2=O)C2C(=O)CC(C)(C)CC2=O)c1`, the inhibition is 23.1% (inactive).

`CC1(C)CC(=O)C(C(c2ccc(F)cc2)C2C(=O)CC(C)(C)CC2=O)C(=O)C1`: the inhibition was -0.73% (inactive).

For `COC(=O)c1ccc(C(C2C(=O)CC(C)(C)CC2=O)C2C(=O)CC(C)(C)CC2=O)cc1`, the inhibition was -3.89% (inactive).

Turning to `CC1(C)CC(=O)C(C(c2cccnc2)C2C(=O)CC(C)(C)CC2=O)C(=O)C1`, the inhibition was 12.3% (inactive). Further, the inhibition under setting [1] is -0.765%.

With `CC(=O)N(C)N(C)c1cc(C)nc(N)n1`, the inhibition is 0.78% (inactive).

On to `Nn1cnnc1N/N=C/c1ccc(F)cc1`, for which the inhibition is 0.39% (inactive).

In the case of `COc1ccc(CNc2ccc(S(N)(=O)=O)cc2)c(OC)c1OC`, the inhibition is -2.41% (inactive).

For the molecule `CCOc1ccc(NC(=O)N2CCCC2C(=O)NCC2CCCO2)cc1` (centres undefined), the inhibition is -7.19% (inactive).

Regarding `O=C1CCCc2oc3c(c21)CCCC3`, the inhibition was 0.9% (inactive).

Consider `COCCN1C(=O)C(=O)/C(=C(/O)c2ccc3c(c2)OCCO3)C1c1ccc(C(=O)OC)cc1` (centres undefined), for which the inhibition was 0.56% (inactive).

Turning to `COc1ccc(-c2csc(NC(=O)CSc3n[nH]c(C)n3)n2)cc1`, the inhibition was -3.23% (inactive).

`COc1ccc(-c2csc(NC(=O)CSc3nc(C)cs3)n2)cc1`: the inhibition is -6.77% (inactive).

With `COc1ccccc1C(C)NCC(=O)NCc1ccc(C)cc1` (centres undefined), the inhibition is -3.92% (inactive).

For the molecule `Cc1nnc(SCC(=O)Nc2nnc(SCc3cccc(Br)c3)s2)s1`, the inhibition was 0.64% (inactive).

As for `CCCc1nc(SCC(=O)Nc2nc3c(s2)CCCC3)c2ccccc2n1`, the inhibition was 2.76% (inactive).

As to `COc1ccc(C(=Cc2ccccc2[N+](=O)[O-])C(=O)O)cc1`, the inhibition was -6.2% (inactive).

As to `CCOc1ccc(N2C(=O)C(=O)/C(=C(/O)c3ccccc3)C2c2ccccc2[N+](=O)[O-])cc1` (centres undefined), the inhibition was 13.8% (inactive).

Consider `O=C1c2cccc([N+](=O)[O-])c2C(=O)N1c1ccccc1`, for which the inhibition was 0% (inactive).

For `O=C1NN(c2ccccc2)C(=O)/C1=C\c1ccc2c(c1)OCO2`, the inhibition was 15.1% (inactive).

As to `COc1ccc(N2C(=O)CSC2c2ccccc2[N+](=O)[O-])cc1` (centres undefined), the inhibition is 0.75% (inactive).

With `CN1C/C(=C/c2ccccc2[N+](=O)[O-])C(=O)/C(=C\c2ccccc2[N+](=O)[O-])C1`, the inhibition was 1.54% (inactive).

Consider `COc1cc(/C=C2/C(=O)NN(c3ccc(C)c(Cl)c3)C2=O)cc([N+](=O)[O-])c1O`, for which the inhibition was 69.8% (inactive).

For `CCOc1ccc(C(=O)N/N=C/c2ccccc2[N+](=O)[O-])cc1`, the inhibition was -7.26% (inactive).

With `CCc1noc(C)c1C(=O)NCCc1ccc(OC)c(OC)c1`, the inhibition was -2.74% (inactive).

Turning to `CCOC(=O)C1C(C)=C(Nc2ccc(OC)cc2)C(=O)N1c1ccc(OC)cc1` (centres undefined), the inhibition is -2.18% (inactive).

Turning to `O=C(Cn1cc([N+](=O)[O-])cn1)NCc1ccccc1Cl`, the inhibition was -6.16% (inactive).

For `Cc1c(C2(O)CCCCC2)[nH]c2ccc(C#N)cc12`, the inhibition was 1.37% (inactive).

Regarding `O=C1NC(=O)C(=Cc2ccccc2[N+](=O)[O-])S1`, the inhibition was 13.1% (inactive).

For `O=C1NC(=S)N/C1=C/c1cc2c(cc1[N+](=O)[O-])OCO2`, the inhibition is 6.53% (inactive).

As to `O=C(O)/C=C\c1cc2c(cc1[N+](=O)[O-])OCO2`, the inhibition is 4.71% (inactive).

Turning to `CC1(C)OC(C)(C)/C(=C\c2ccccc2[N+](=O)[O-])C1=O`, the inhibition is -3.9% (inactive).

On to `CCOC(=O)N1CCC(NC(=O)CSCc2nc(-c3ccccc3Cl)oc2C)CC1`, for which the inhibition was -1.81% (inactive).

For the molecule `CCc1ccc(C)[n+](CC(=O)c2cccs2)c1`, the inhibition was -10.5% (inactive).

Turning to `O=C(c1cccnc1)N1CCN(S(=O)(=O)c2cccc(Cl)c2)CC1`, the inhibition is 2.63% (inactive).

Regarding `Cc1cccc(CCNS(=O)(=O)c2ccc3c(c2)NC(=O)CS3)c1`, the inhibition was -3.63% (inactive).

In the case of `CSCCC(NC(N)=O)C(=O)Nc1ccc2ccccc2c1` (centres undefined), the inhibition is 3.12% (inactive).

For the molecule `NC(=O)c1ccc(NC(=O)CNc2cc(S(=O)(=O)N3CCOCC3)ccc2N2CCCC2)cc1`, the inhibition is -2.57% (inactive).

`CCN(CC)C(=O)c1ccccc1NC(=O)CN1C(=O)c2ccccc2S1(=O)=O`: the inhibition is -2.2% (inactive).

In the case of `CN1C(=O)/C(=C\c2cccc(OCc3ccccc3)c2)SC1=S`, the inhibition is 5.28% (inactive).

Regarding `O=C(O)CN1C(=O)/C(=C\c2cccc(OC(=O)c3ccco3)c2)SC1=S`, the inhibition was 2.44% (inactive).

In the case of `CC(=O)NNC(=O)CN1C(=O)/C(=C/c2ccccc2)SC1=S`, the inhibition is -2.32% (inactive).

As to `COc1cccc(/C=C2/SC(=S)N(CC(=O)NNC(=O)c3ccccc3O)C2=O)c1`, the inhibition is 2.67% (inactive).

Regarding `O=C(O)COc1cccc(/C=C2/SC(=S)N(Cc3ccccc3)C2=O)c1`, the inhibition was 13.1% (inactive).

Turning to `O=C1/C(=C\c2cccc(O)c2)SC(=S)N1Cc1ccccc1`, the inhibition was -14.8% (inactive).

`COc1cccc(/C=C2/SC(=S)N(CC(=O)NNC(=O)c3ccccc3OC)C2=O)c1`: the inhibition is 4.13% (inactive).

Regarding `O=C(CN1C(=O)/C(=C/c2cccc(Cl)c2)SC1=S)NC1C=CS(=O)(=O)C1` (centres undefined), the inhibition was -2.72% (inactive).

For the molecule `COc1ccccc1CC(=O)OCC(=O)N1CCN(c2ccc(F)cc2)CC1`, the inhibition is -10.1% (inactive).

With `Cc1[nH]c(C)c(S(=O)(=O)N2CCN(c3cccc(Cl)c3)CC2)c1C(=O)N1CCCCC1`, the inhibition is -6.81% (inactive).

As for `CC(C)CCN(C(=O)C1CCCC1)c1c(N)n(Cc2ccccc2)c(=O)[nH]c1=O`, the inhibition was 0.73% (inactive).
